From PubChem
15-hLO-2 inh: 15-hLO-2 (ALOX15B) enzyme inhibition; O15296; purified 15hLO-2, xylenol orange hydroperoxide absorbance; Potency, µM (series often up to 57.1 µM), without a hit: at the highest dose activity change, negative = inhibition, hits mostly inhibitors; 110,000 compounds, 0.56% hits; AID 881; note: potency is the fitted concentration of half-maximal effect; % is set by controls: 0 for no effect and ±100 for the full control effect; nearly all actives have a fitted effect of over 60% in size
Target sequence (O15296 whole entry, looked up): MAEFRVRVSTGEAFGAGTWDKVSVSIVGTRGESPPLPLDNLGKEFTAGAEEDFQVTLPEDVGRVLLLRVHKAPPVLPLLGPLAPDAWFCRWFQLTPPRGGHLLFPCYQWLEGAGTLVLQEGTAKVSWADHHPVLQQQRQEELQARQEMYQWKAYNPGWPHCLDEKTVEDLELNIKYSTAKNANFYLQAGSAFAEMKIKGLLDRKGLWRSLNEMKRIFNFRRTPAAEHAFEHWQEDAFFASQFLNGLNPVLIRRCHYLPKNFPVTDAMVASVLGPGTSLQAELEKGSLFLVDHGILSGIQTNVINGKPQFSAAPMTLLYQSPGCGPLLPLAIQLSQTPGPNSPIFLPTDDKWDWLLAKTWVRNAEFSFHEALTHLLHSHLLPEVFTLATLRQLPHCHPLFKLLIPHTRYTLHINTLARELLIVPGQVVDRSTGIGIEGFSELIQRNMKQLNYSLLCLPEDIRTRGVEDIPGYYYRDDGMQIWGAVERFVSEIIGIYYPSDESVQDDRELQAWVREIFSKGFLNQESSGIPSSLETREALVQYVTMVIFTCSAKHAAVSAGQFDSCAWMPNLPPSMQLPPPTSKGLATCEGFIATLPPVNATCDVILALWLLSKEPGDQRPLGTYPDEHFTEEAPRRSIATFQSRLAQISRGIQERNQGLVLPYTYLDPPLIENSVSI
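Screening format was qHTS against 50 nM purified 15hLO-2 in Hepes pH 7.5 with detergent. Activity follows hydroperoxide formation from 45 uM arachidonic acid, measured as 573:405 nm absorbance ratio of the ferric-xylenol orange complex.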
IMPase cell inh: cell-permeable inhibitors of inositol monophosphatase (IMPase); CHO-M1 cells, IP1 accumulation, HTRF TR-FRET ratio; inhibition (IP1 accumulation), % at 46.1 µM; P97697; 120,000 tested, under 10 active; active = well fitted curve in the direction sought with a large enough effect in the signal ratio, not every such curve was filed as active; inconclusive = small, poorly fitted or top-dose-only effect, or a change in a side signal; inactive = no such curve, though single readings can be large or run the other way; the % refers to the signal ratio;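 note: cells stimulated with carbachol in lithium chloride buffer; plate controls were DMSO basal wells for no effect and reference inhibitor wells for full effect; higher means more IMPase inhibition seen as more IP1 and lower FRET ratio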
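The IP-One HTRF competitive assay in carbachol-stimulated CHO-M1 cells quantifies cellular IP1. Compounds spanned up to 46 uM final, and activity is expressed as AC50 from concentration-response fits of the ratio and donor data.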
IMPase Li cell: cell-permeable IMPase inhibitors with lithium potentiation; CHO-M1 cells, IP1 TR-FRET (IP-One), carbachol + lithium; Potency, µM (doses to about 59.4 µM), without a hit: at the highest dose activity, negative = IMPase inhibition, usual class: inhibitors; 210,000 compounds, 0.35% hits; AID 1457;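 note: IP1 builds up when IMPase is blocked and the TR-FRET signal falls; potency is the fitted concentration of half-maximal effect; plate controls were basal vehicle for no effect and high inhibitor control for full effect; nearly all actives have a fitted effect of over 50% in size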
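IP1 accumulation measured by competitive TR-FRET in lysed CHO-M1 cells after 30 min compound exposure at 37C, with a small lithium addition to potentiate weak responses. Hill-equation AC50 from ratio and donor-channel data.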
ALOX12 inhib: 12-hLO (ALOX12) enzyme inhibition | P18054 | purified 12-hLO, xylenol orange hydroperoxide absorbance | Potency, µM (titrated, usually from 57.1 µM), inactives show top-dose activity change, negative = inhibition, most hits filed as inhibitors | 150,000 compounds, 0.12% hits; note: potency is the fitted concentration of half-maximal effect; % is set by controls: 0 for no effect and ±100 for the full control effect; nearly all actives have a fitted effect of over 55% in size
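Purified human 12hLO (150 nM final) was preincubated with compounds for 15 min at room temperature in 25 mM Hepes pH 7.0, 0.01% Triton X-100, then reacted with 40 uM arachidonic acid for 30 min. Hydroperoxide was detected with ferrous iron/xylenol orange.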
PNC inhibitor: perinucleolar compartment assembly inhibition. 140,000 compounds, 3.1% hits. PC3M PTB-GFP, PNC prevalence imaging, 16 h; stronger effect = lower value. activity change (PNC), negative = inhibition, % at 10 µM;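 active = readout at or below -70, meaning at least 70% loss of cells showing the perinucleolar compartment, a nuclear body marking cancer cells; inconclusive = readout between -30 and a set limit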;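 note: plate controls were DMSO wells for no effect and camptothecin positive control wells for full effect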
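PC3M cells stably expressing PTB-GFP, 750–1000 cells/well, treated 16 h at 37 °C with compound (23 nl of library stock), in duplicate. After paraformaldehyde fixation and Hoechst stain, imaged at 20x; PNC prevalence scored by image analysis.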
HPGD inh: blocks human HPGD enzyme activity. P15428. purified HPGD, NADH fluorescence kinetic, PGE2 substrate. Potency, µM, for the others: at the highest dose activity change, negative = inhibition, most hits filed as inhibitors. 150,000 compounds, 4.3% hits; active = well fitted inhibition curve with a large enough effect, not every such curve was filed as active; inconclusive = small, poorly fitted or top-dose-only effect, or another doubt; inactive = no such curve, though single readings can be large or run the other way; note: potency is the fitted concentration of half-maximal effect; % is set by controls: 0 for no effect and ±100 for the full control effect
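20 nM HPGD preincubated 15 min at room temperature with compound in 50 mM Tris-HCl pH 8, 0.01% Tween 20. Started with 1 mM NAD+ and 30 uM prostaglandin E2; NADH fluorescence (360/450 nm) read 5 times over 30-s intervals, last minus first.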
HPGD inh cf: confirmation of human HPGD inhibitors; AID 2429; shares compounds with HPGD inh; 90 compounds, 90% hits; Potency, µM (highest dose often 57.1 µM), for inactives: top-dose activity change, negative = inhibition, hits mostly inhibitors; recombinant HPGD, NADH fluorescence, PGE2 substrate; calls by dose curve
* hit, by the source's call; [ ] = remark or other dose. Compounds with a hit are over-represented: about 5.4% of the library has one in this group of screens. Unless noted, calls come from the whole dose curve; as a rule, active = well fitted curve in the direction sought with a large enough effect; inconclusive = small, poorly fitted or top-dose-only effect, or another doubt; inactive = no such curve, though single readings can be large; an effect the other way counts as inactive or inconclusive.

Results for COCCNC(=O)c1cc2oc3ccccc3c2n1C ?
15-hLO-2 inh: -1%; IMPase cell inh: 9; IMPase Li cell: 15%[38.3 µM]; ALOX12 inhib: 6%; PNC inhibitor: 4; HPGD inh: 1.4µM*; HPGD inh cf: 1.6µM*

What do the screens show for `CC1CCCN(C(=O)c2ccc(COc3ccccc3Br)cc2)C1` (centres undefined)?
15-hLO-2 inh: 5%; IMPase cell inh: 4; IMPase Li cell: 46%[38.3 µM]; ALOX12 inhib: -18%; PNC inhibitor: 31; HPGD inh: 0.089µM*; HPGD inh cf: 0.13µM*

How did O=c1[nH]c2ccc(S(=O)(=O)Nc3ccc(-c4nnc5n4CCCCC5)cc3)cc2o1 do in these assays?
15-hLO-2 inh: 15%; IMPase cell inh: -7; IMPase Li cell: 5%[38.3 µM]; ALOX12 inhib: -3%; PNC inhibitor: inconclusive; HPGD inh: 0.2µM*; HPGD inh cf: 0.13µM*

What do the screens show for `CNS(=O)(=O)c1cccc(C(=O)OCC(=O)c2cc(C)n(-c3ccc4c(c3)OCO4)c2C)c1`?
15-hLO-2 inh: -10%; IMPase cell inh: 7; IMPase Li cell: -12%[38.3 µM]; ALOX12 inhib: -3%; PNC inhibitor: 20; HPGD inh: -25%

How did CNC(=S)N/N=C1\CC(c2ccccc2)Oc2ccccc21 (centres undefined) do in these assays?
IMPase Li cell: 12%

Results for COc1ccc(S(=O)(=O)N(C)c2ccc(C(=O)N3CCC(C(N)=O)CC3)cc2)cc1 ?
15-hLO-2 inh: -4%; IMPase cell inh: 8; IMPase Li cell: -5%[38.3 µM]; ALOX12 inhib: 2%; PNC inhibitor: 8; HPGD inh: -11%; HPGD inh cf: -25%

What do the screens show for `Cc1ccc(Nc2c([N+](=O)[O-])c(=O)n(C)c3ccccc23)cc1C`?
15-hLO-2 inh: -19%; IMPase cell inh: 12; IMPase Li cell: 19%; ALOX12 inhib: -2%; PNC inhibitor: 4; HPGD inh: -11%

How did O=c1[nH]c(SCc2ccccc2Cl)nc2c1CCC2 do in these assays?
15-hLO-2 inh: -8%; IMPase cell inh: 4; IMPase Li cell: 11%[38.3 µM]; ALOX12 inhib: -5%; PNC inhibitor: -101*; HPGD inh: 1µM*; HPGD inh cf: 2.2µM*

What do the screens show for `COc1cccc(-c2ccc3ncnc(N(C)C)c3c2)c1`?
15-hLO-2 inh: 36%; IMPase Li cell: 15%

What do the screens show for `COC(=O)c1ccc(O)cc1`?
15-hLO-2 inh: -6%[0.0915 µM]; ALOX12 inhib: 1%[0.00818 µM]; HPGD inh: 3%

Results for C=C1CCC[C@]2(C)C[C@H]3OC(=O)[C@H](CNCCc4ccccc4OC)C3CC12 (some centres undefined) ?
IMPase Li cell: 23%; HPGD inh: -2%

How did O=C(c1ccc2c(=O)n(Cc3ccc4c(c3)OCO4)c(=S)[nH]c2c1)N1CCCCC1 do in these assays?
15-hLO-2 inh: 0%; IMPase cell inh: -3; IMPase Li cell: inconclusive; ALOX12 inhib: 0%; PNC inhibitor: inconclusive; HPGD inh: 0.4µM*; HPGD inh cf: inconclusive

What do the screens show for `Cc1ccc(-c2n[nH]c(=S)n2/N=C/c2c(C)nn(-c3ccccc3)c2C)cc1`?
IMPase cell inh: -6; IMPase Li cell: 15%; ALOX12 inhib: 0%; PNC inhibitor: -19; HPGD inh: 1.1µM*; HPGD inh cf: 0.5µM*
